Test results reported in PubChem BioAssay (NCI).
About 79,000 compounds went through this panel and 15% of them were active in at least one assay; those are over-represented in the sample as a whole. Unmarked numbers belong to inactive results. Activity calls are given as the source filed them. Cut-off read from the data, not from the text of the source: active = growth inhibition above about 70%; inactive = the rest.

Test: NCI Yeast Anticancer Drug Screen. Data for the rad14 strain (AID 159);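 note: 0% = growth of vehicle-treated control cultures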
Conditions: S. cerevisiae rad14 strain growth inhibition, stronger effect = higher value
Experimental: Growth inhibition of yeast strains with defined genetic alterations is measured as a screen for potential anti-cancer activity. Selected strains with alterations in DNA damage repair or cell cycle control were exposed to compounds and growth inhibition was measured relative to vehicle treated controls. The strain used in this assay is rad14

Row | SMILES | growth inhibition (at 1.2 µM) | growth inhibition (at 3.7 µM) | growth inhibition (at 11.0 µM) | growth inhibition (at 33.0 µM) | growth inhibition (at 100.0 µM)
1 | CNC1C(OC2C(OC3C(O)C(O)C(N=C(N)N)C(O)C3N=C(N)N)OC(C)C2(O)CO)OC(CO)C(O)C1O (stereo not given) | -2% | 4% | -2% | 32% | -9%
2 | c1ccc2c(c1)C(=NCCCN1CCCCCC1)c1cccn1-2 | -15% | -3% | -2% | 4% | 98% (active)
3 | COC1=CC(=O)C(C2(OC(C)C)OC(=O)C(Cl)=C2Cl)=CC1=O (stereo not given) | 3% | 37% | 99% (active) | 99% (active) | 99% (active)
4 | CN(CCc1ccccn1)c1ccc2c(c1)Cc1ccccc1-2 | 1% | 10% | 38% | 37% | 56%
5 | Cc1nc(-c2ccccc2)c(-c2ccccc2)s1 | 9% | 10% | 7% | 84% (active) | 97% (active)
6 | CNC(=O)OCc1c(COC(=O)NC)c(-c2ccc(Cl)c(Cl)c2)n2c1CCC2 | -34% | -36% | -31% | 98% (active) | 98% (active)
7 | CC1(C)C(=O)OC(n2cc(F)c(=O)[nH]c2=O)C1=O (stereo not given) | -36% | -37% | -18% | -15% | -8%
8 | CNC(=O)OCc1c(COC(=O)NC)c(-c2ccc(-c3ccccc3)cc2)n(C)c1C | -13% | -13% | -21% | 13% | 75% (active)
